Each structure is given as a SMILES string. About 83,000 compounds went through this panel and 20% of them were active in at least one assay; those are over-represented in the sample as a whole.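 Compound tested at a single concentration for 48 hours in 96-well plates; a percent growth value below 10 was scored as active.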 Values without a mark were called inactive. Activity calls are given as the source filed them.

Some test systems named below: SR leukemia; RPMI-8226 leukemia; OVCAR-8 ovarian; OVCAR-5 ovarian; OVCAR-4 ovarian; SK-OV-3 ovarian; IGROV1 ovarian; OVCAR-3 ovarian; HS 578T breast; NCI/ADR-RES ovarian.
Assay in all cases: NCI-60 one-dose screen, 48 h (100 = growth as untreated, 0 = no growth, -100 = all killed)
What all share (conditions): 10 µM

As to `COc1cccc2nc(Nc3cccc(NC(=O)c4ccc(CN5CCCN(C)CC5)c(C(F)(F)F)c4)c3)ccc12`, the growth is -27.1% (active) in the assay with SR leukemia; -39.4% (active) in the assay on RPMI-8226 leukemia; -69.3% (active) with OVCAR-8 ovarian; -100% (active) with OVCAR-5 ovarian; -84.4% (active) with OVCAR-4 ovarian; -72.8% (active) in the assay with SK-OV-3 ovarian. The growth in the assay on IGROV1 ovarian was -85.2% (active); in the assay with OVCAR-3 ovarian, -58.6% (active); in the assay on HS 578T breast, -61.7% (active); in the assay on NCI/ADR-RES ovarian, -77.9% (active).
Consider `O=C1CCC(N2Cc3c(NCc4ccc(-c5ccccc5)cc4)cccc3C2=O)C(=O)N1` (stereo not drawn), for which the growth is 72.5% with SR leukemia; 68.5% with RPMI-8226 leukemia; 34.9% with OVCAR-8 ovarian; 83.7% with OVCAR-5 ovarian; 69.8% in the assay on OVCAR-4 ovarian; 103% with SK-OV-3 ovarian. Besides, the growth with IGROV1 ovarian was 57.4%; in the assay with OVCAR-3 ovarian, 82.8%; in the assay with HS 578T breast, 51.7%; in the assay with NCI/ADR-RES ovarian, 52.6%.
With `Cc1ccc2nc(COc3ccc(C(=O)NNC(=S)NC(=O)c4ccccc4)cc3)[nH]c2c1`, the growth in the assay on SR leukemia was 25.8%; in the assay with RPMI-8226 leukemia, 64.9%; with OVCAR-8 ovarian it was 42.1%; in the assay on OVCAR-5 ovarian, 80.2%; in the assay on OVCAR-4 ovarian, 57.3%; in the assay on SK-OV-3 ovarian it was 67.2%. For the same molecule, the growth in the assay with IGROV1 ovarian is 53.4%; with OVCAR-3 ovarian, 58.2%; with HS 578T breast, 60.5%; in the assay with NCI/ADR-RES ovarian, -3.62% (active).
As to `COc1ccc(C2N(c3ccc(Br)cc3)N=C(C(C)=O)N2[C@H]2[C@H](OC(C)=O)O[C@H](COC(C)=O)[C@@H](OC(C)=O)[C@@H]2OC(C)=O)cc1` (stereo partly drawn), the growth with SR leukemia was 75.9%; in the assay with RPMI-8226 leukemia, 41.1%; with OVCAR-8 ovarian it was 78%; in the assay with OVCAR-5 ovarian it was 85.6%; in the assay with OVCAR-4 ovarian, 71.6%; in the assay on SK-OV-3 ovarian, 61.4%. The growth with IGROV1 ovarian is 77.8%; with OVCAR-3 ovarian, 73.2%; in the assay with HS 578T breast it was 63.3%; with NCI/ADR-RES ovarian, 62.1%.
Consider `COc1ccc(-c2c(N)c(=O)n(C)c3ccccc23)cc1`, for which the growth with SR leukemia was 36.3%; with RPMI-8226 leukemia it was 25.1%; in the assay with OVCAR-8 ovarian, 73.9%; in the assay on OVCAR-5 ovarian, 76.7%; with OVCAR-4 ovarian, 56.5%; with SK-OV-3 ovarian, 100%. For the same molecule, the growth in the assay with IGROV1 ovarian is 46.5%; in the assay on OVCAR-3 ovarian, 51.5%; with HS 578T breast it was 66.9%; in the assay on NCI/ADR-RES ovarian it was 58.5%.
Regarding `CCOC(=O)C1=C(N)N(c2ccccc2)C2=C(C(=O)CC(C)(C)C2)C1c1ccc(Cl)cc1` (stereo not drawn), the growth was 13.1% in the assay with SR leukemia; 7.68% (active) in the assay with RPMI-8226 leukemia; 61.1% in the assay with OVCAR-8 ovarian; 57.6% in the assay on OVCAR-5 ovarian; 29.3% with OVCAR-4 ovarian; 43.7% in the assay with SK-OV-3 ovarian. Besides, the growth was 59.5% in the assay on IGROV1 ovarian, 51.6% in the assay on OVCAR-3 ovarian, 71.9% in the assay on HS 578T breast and 25.6% in the assay with NCI/ADR-RES ovarian.
Turning to `CN1C(=O)N(C)C2SC(N/N=C/c3ccc(F)cc3)=NC21` (stereo not drawn), the growth is 11.7% in the assay on SR leukemia; 77% in the assay with RPMI-8226 leukemia; 66.8% in the assay on OVCAR-8 ovarian; 77.9% in the assay with OVCAR-5 ovarian; 77.2% in the assay with OVCAR-4 ovarian; 46% in the assay on IGROV1 ovarian. For the same molecule, the growth with OVCAR-3 ovarian was -41.9% (active); with HS 578T breast, 33.5%; in the assay with NCI/ADR-RES ovarian, 13%.
For `CCCCOc1ccc(Nc2nc3ccccc3nc2Nc2ccc(OCCCC)cc2)cc1`, the growth in the assay on SR leukemia was 80.1%; in the assay on RPMI-8226 leukemia, 57.8%; in the assay with OVCAR-8 ovarian, 92.3%; in the assay with OVCAR-5 ovarian, 128%; with OVCAR-4 ovarian, 93.6%; in the assay on SK-OV-3 ovarian, 106%. For the same molecule, the growth in the assay with IGROV1 ovarian was 108%; in the assay with OVCAR-3 ovarian it was 68.9%; in the assay with HS 578T breast, 103%; in the assay on NCI/ADR-RES ovarian it was 94.3%.
For `C/C(=C\CSc1ccccc1C(=O)O)CCCC(C)CCCC(C)CCCC(C)C` (stereo not drawn), the growth in the assay on SR leukemia was 18.7%; with RPMI-8226 leukemia it was 35%; with OVCAR-8 ovarian it was 54%; in the assay on OVCAR-5 ovarian it was 115%; in the assay on OVCAR-4 ovarian it was 57.3%; with IGROV1 ovarian, 76.1%. Further, the growth with OVCAR-3 ovarian was 74.4%; in the assay with HS 578T breast it was 56%; in the assay on NCI/ADR-RES ovarian, 43.1%.
Take `Nc1nc2c(F)c(F)c(F)c(F)c2s1`: the growth with SR leukemia is 86.5%; in the assay on RPMI-8226 leukemia it was 108%; in the assay on OVCAR-8 ovarian, 99.7%; with OVCAR-5 ovarian, 104%; in the assay with OVCAR-4 ovarian it was 104%; with IGROV1 ovarian, 101%. Moreover, the growth in the assay with OVCAR-3 ovarian is 104%; in the assay with HS 578T breast, 100%; in the assay on NCI/ADR-RES ovarian, 104%.
With `COc1ccc(-c2cc(-c3cc(C(=O)c4ccc(Br)cc4)n4ccc(C)cc34)nc(N)c2C#N)cc1`, the growth in the assay with SR leukemia was 79.1%; in the assay with RPMI-8226 leukemia, 86.8%; in the assay on OVCAR-8 ovarian, 66.3%; with OVCAR-5 ovarian, 91.8%; in the assay with OVCAR-4 ovarian it was 86.1%; in the assay with IGROV1 ovarian, 90%. For the same molecule, the growth in the assay with OVCAR-3 ovarian was 108%; with HS 578T breast, 90.8%; with NCI/ADR-RES ovarian it was 82.6%.
On to `Oc1ccc(/C=C2\CCCc3cc4ccc(O)cc4[o+]c32)c(O)c1`, for which the growth with SR leukemia was 15.3%; in the assay with RPMI-8226 leukemia, 50.6%; in the assay with OVCAR-5 ovarian, 122%; in the assay with OVCAR-4 ovarian, 42.9%; with SK-OV-3 ovarian, 86.3%; in the assay with IGROV1 ovarian it was 21.4%. Further, the results for the growth in the assay on OVCAR-3 ovarian, in the assay with HS 578T breast and in the assay with NCI/ADR-RES ovarian were -45.1% (active), 52.3% and -24.7% (active), respectively.
On to `NS(=O)(=O)c1ccc(N=Nc2c(O)n(CC(=O)Nc3ccccc3Br)c3ccccc23)cc1`, for which the growth in the assay with SR leukemia was 41.3%; in the assay on RPMI-8226 leukemia it was 37.3%; with OVCAR-8 ovarian, 18.6%; with OVCAR-5 ovarian, 70.2%; in the assay with OVCAR-4 ovarian, 69.4%; in the assay on IGROV1 ovarian, 26.4%. The growth with OVCAR-3 ovarian is 45.7%; in the assay on HS 578T breast, 45.7%; in the assay with NCI/ADR-RES ovarian it was 43.6%.
As to `COC(=O)c1c(C(=O)OC)c2n(c1C)[C@@H]([C@@H](C)[C@H]1CC[C@H]3[C@@H]4CCC5=CC(=O)CC[C@]5(C)[C@H]4CC[C@]13C)SC2`, the growth with SR leukemia is 17.9%; in the assay on RPMI-8226 leukemia, -11.5% (active); with OVCAR-5 ovarian, 54.2%; in the assay with OVCAR-4 ovarian, 38.5%; with SK-OV-3 ovarian, 48.7%; with IGROV1 ovarian, 75.9%. Also, the growth with OVCAR-3 ovarian is 51.4%; in the assay with HS 578T breast, 56.6%; with NCI/ADR-RES ovarian, 7.08% (active).

(Values after PubChem BioAssay (NCI).)
